From PubChem BioAssay (NCI) come the findings set out here.

This is part of a sample that, as a whole, favours compounds with a hit. Of some 79,000 tested, about 15% had one in any assay. Values without a mark were called inactive. Calls of active or inactive are those of the source. Cut-off read from the data, not from the text of the source: active = growth inhibition above about 70%; inactive = the rest.

Test [1] in a line: NCI Yeast Anticancer Drug Screen. Data for the rad50 strain (AID 155).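 Note: 0% = growth of vehicle-only cultures of the same strain.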 The note with it: S. cerevisiae rad50 strain growth inhibition, active compounds read high; at 50.0 µM unless noted. In short, it runs like this: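 Inhibition values express reduced yeast growth in compound-treated cultures relative to vehicle-treated controls.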
The nature of test [2]: NCI Yeast Anticancer Drug Screen. Data for the mec2-1 strain (AID 157). The note with it: S. cerevisiae mec2-1 strain, active compounds read high; at 50.0 µM unless noted. In short, it runs like this: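 Using mec2-1 yeast: add compound, measure growth, express inhibition versus vehicle-treated cultures.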
The nature of test [3]: NCI Yeast Anticancer Drug Screen. Data for the sgs1 mgt1 strain (AID 161).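 Note: 0% = growth of cultures given vehicle only.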 To be noted: S. cerevisiae sgs1 mgt1 strain, active compounds read high; at 50.0 µM unless noted. The method, boiled down:
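Compounds are added to genetically altered yeast, and growth is compared with cultures given vehicle alone to give percent inhibition.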

Test [4] in a line: NCI Yeast Anticancer Drug Screen. Data for the cln2 rad14 strain (AID 165).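 Note: 0% = growth equal to vehicle treated cultures.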 To be noted: S. cerevisiae cln2 rad14 strain, active compounds read high; at 50.0 µM unless noted. In short, it runs like this: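 Yeast strain cln2 rad14, bearing defects in cell cycle control and DNA repair, serves as the test system; values reflect growth inhibition compared with vehicle.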
Test [5] is described as follows: NCI Yeast Anticancer Drug Screen. Data for the bub3 strain (AID 167). To be noted: S. cerevisiae bub3 mutant strain, active compounds read high; at 50.0 µM unless noted. The method, boiled down: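 Steps: expose the mutant yeast strain to compound; grow alongside vehicle-treated cultures; measure growth; express inhibition against the vehicle cultures.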
Test [6] can be described thus: NCI Yeast Anticancer Drug Screen. Data for the mlh1 rad18 strain (AID 175). The note with it: S. cerevisiae mlh1 rad18 strain growth inhibition, active compounds read high; at 50.0 µM unless noted. In short, it runs like this: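 Steps: expose repair-defective yeast to compound; measure growth; express inhibition against vehicle-treated controls.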

Regarding `CC(=O)Nc1ccc(C2NCc3cnc(C)nc3N2)cc1` (stereo unspecified), the growth inhibition is 0.35% in test [1]; -0.75% in test [2]; 0.15% in test [3]; -6.95% in test [4]; 10.2% in test [5]; 0.95% in test [6].

Turning to `NC(=S)Nc1ccc(Br)cc1`, the growth inhibition is -0.85% in test [1]; 23.6% in test [2]; 25.5% in test [3]; 34.8% in test [4]; -4.05% in test [5]; 7.6% in test [6].

Take `CC(C(=O)O)c1ccc(-c2ccccc2)cc1` (stereo unspecified): the growth inhibition in test [1] is 10.6%; in test [2] it was 13.3%; in test [3], -1.85%; in test [4] it was -12.2%; in test [5], 1.4%; in test [6] it was 7.1%.

Turning to `C[N+]1(Cc2csc(-c3ccc(Cl)cc3)n2)CCCC1`, the growth inhibition in test [1] is -12.5%; in test [2], -23.1%; in test [3] it was 4.55%; in test [4], 9.75%; in test [5], -5.7%; in test [6] it was -11.7%.

On to `O=C1CC2c3ccccc3CCN2C2=C1CCC2` (stereo unspecified), for which the growth inhibition in test [1] is 13.6%; in test [2], 13.1%; in test [3] it was -0.4%; in test [4], -16.2%; in test [5] it was 0.5%; in test [6], 18.7%.

Regarding `COc1c2c(c(OC)c3c(=O)cc(C/C(=N/NC(=O)C[n+]4ccccc4)C(=O)Nc4cc(C)ccc4C)oc13)OCO2`, the growth inhibition is -13.4% in test [1]; -6.65% in test [2]; -18.1% in test [3]; 5.6% in test [4]; -3.15% in test [5]; -0.3% in test [6].

With `[O-][N+](=Nc1ccc2c(c1)Cc1ccccc1-2)c1ccc2c(c1)Cc1ccccc1-2`, the growth inhibition in test [1] is 25.7%; in test [2], -20.2%; in test [3], 25.1%; in test [4], -19.1%; in test [5], 0.35%; in test [6], -7%.

`CC/C=C/C(CC)(C(=O)OCC)C(=O)OCC`: the growth inhibition in test [1] was 5.45%; in test [2], -15.8%; in test [3], -6.7%; in test [4], -2%; in test [5] it was -16.3%; in test [6] it was -20.1%.

For `C[N+]1(C2C=CCC(c3ccccc3)C2[N+](=O)[O-])CCCC1` (stereo unspecified), the growth inhibition is 27.2% in test [1]; 9.95% in test [2]; 35.5% in test [3]; 15.2% in test [4]; -3.6% in test [5]; 10.9% in test [6].

Turning to `O=C1OCC=C1Sc1ccccc1`, the growth inhibition in test [1] was -1.7%; in test [2] it was -8.05%; in test [3], -13.4%; in test [4], -7.7%; in test [5], -2.4%; in test [6], -8.8%.

For `O=C(CSc1n[nH]c(=S)c2nc[nH]c12)c1ccc(Br)cc1`, the growth inhibition in test [1] is 11.7%; in test [2], -0.2%; in test [3], 21.6%; in test [4], 33.1%; in test [5], -0.4%; in test [6] it was -8.65%.

As for `CCOC(=O)c1[nH]c(C)c(/C=N/O)c1C`, the growth inhibition was 22.9% in test [1]; -1.8% in test [2]; 6.65% in test [3]; 13.6% in test [4]; 10.1% in test [5]; 15.2% in test [6].

Take `CN(C)/C=N/n1c2ccccc2c2ccccc21`: the growth inhibition in test [1] is -1.7%; in test [2], -6.8%; in test [3], 0%; in test [4], -7.55%; in test [5], 23.6%; in test [6] it was 14.8%.

For `COC(=O)CCn1cnc2c(SC)ncnc21`, the growth inhibition was -27.2% in test [1]; 16.2% in test [2]; -44% in test [3]; 21.5% in test [4]; 19.2% in test [5]; -12.7% in test [6].

As to `N#Cc1ccccc1NC(=O)C(=O)c1c(O)c2ccccc2oc1=O`, the growth inhibition is -13.8% in test [1]; -6.8% in test [2]; -16.1% in test [3]; -16.9% in test [4]; -12.2% in test [5]; -25% in test [6].

As for `O=C1CSC(c2ccc([N+](=O)[O-])cc2)N1c1ccc(-n2c(-c3ccccc3)nc3ccccc3c2=O)cc1` (stereo unspecified), the growth inhibition in test [1] was 2.5%; in test [2], -10.2%; in test [3] it was 15.2%; in test [4], -10.5%; in test [5], 30%; in test [6] it was 13.2%.

Turning to `COC1CC(OC2CCC3(C)C(CCC45CCC(C6=CC(=O)OC6)C(C)(CCC43)C5=O)C2)OC(C)C1O` (stereo unspecified), the growth inhibition in test [1] was 22.4%; in test [2], -11.7%; in test [3] it was 2.6%; in test [4], 17.6%; in test [5], 12.8%; in test [6], -17.9%.

For the compound `CCCCCCCCCCCCCC(=O)OCCC(C)C`, the growth inhibition in test [1] is -5.85%; in test [2] it was 0.25%; in test [3], 7.25%; in test [4], -18.9%; in test [5] it was 3.4%; in test [6] it was -7.3%.

As to `O=P(O)(O)c1ccc(-c2ccc(I)cc2)cc1`, the growth inhibition in test [1] was 11.7%; in test [2], -15.5%; in test [3] it was 7.45%; in test [4], 22.2%; in test [5], -8.8%; in test [6] it was 13.2%.

Take `CN(C)C(=S)Oc1c([N+](=O)[O-])cc([N+](=O)[O-])cc1C(C)(C)C`: the growth inhibition is 94% (active) in test [1]; 89.9% (active) in test [2]; 93.8% (active) in test [3]; 78% (active) in test [4]; 92.6% (active) in test [5]; 95% (active) in test [6].

With `C=CCOC(=O)C(C)OC(=O)CCC(=O)OC(C)C(=O)OCC=C` (stereo unspecified), the growth inhibition in test [1] was 5.35%; in test [2], 4.3%; in test [3], 4.35%; in test [4] it was 3.95%; in test [5], 6.15%; in test [6], 4.85%.
